The target in assay [1] is Muscarinic acetylcholine receptor M1 (Rattus norvegicus) (UniProt P08482). Briefly: qHTS Assay for Antagonists of Acetylcholine Muscarinic M1 Receptor: Kinetic Measurement of Intracellular Calcium Response (AID 943).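 Note: Fluo-4 calcium signal as peak divided by basal fluorescence over 4 min; series mostly up to about 35 µM; nearly all actives have a fitted effect of over 75% in size.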 The procedure, abridged:
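CHO cells stably expressing rat M1 were loaded with no-wash Fluo-4 dye for 1 h at 37C, pre-incubated 10 min with compound, then challenged with EC80 carbachol (100 nM final); kinetic calcium read 4 min, peak/basal ratio.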

Assay [2] concerns the target Pyruvate kinase PKM (Homo sapiens) (UniProt P14618). Briefly: qHTS Assay for Activators of Human Muscle Pyruvate Kinase (AID 954; active = well fitted curve in the direction sought with a large enough effect, not every such curve was filed as active;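 note: 0% = uninhibited enzyme and -100% = no enzyme or full thiadiazolimine inhibition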). The method, boiled down:
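Luminescence from a luciferase ATP-detection/stop reagent reported PKM2 activity. Reactions contained 0.1 nM purified human enzyme, 0.5 mM PEP, 0.1 mM ADP and 7 mM MgCl2 at pH 7.2, run 1 h at RT.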

Assay [3] concerns the target Alpha-galactosidase A (Homo sapiens) (UniProt P06280). The assay is described as follows: Counterscreen for Glucocerebrosidase Inhibitors: qHTS Assay for Human alpha-Galactosidase at pH 4.5 (AID 992). Note: 0% is about no effect. The procedure, abridged: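 Enzyme at 2 nM final was combined with compound (0.7 nM to 77 uM) and 80 uM 4-methylumbelliferyl alpha-D-galactopyranoside in 50 mM citric acid, 0.005% Tween-20, pH 4.5. After 20 min at room temperature, fluorescence was read (Ex 365/Em 440 nm); AC50 came from Hill fits.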

The target in assay [4] is alpha-glucosidase (Oryza sativa, rice) (UniProt Q653V4). The assay is described as follows: Counterscreen for Glucocerebrosidase Inhibitors: qHTS Assay for Rice alpha-Glucosidase at pH 5.0 (AID 997).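 Note: 0% = full activity with enzyme and -100% = basal without enzyme.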 The method, boiled down:
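Rice alpha-glucosidase (4 nM final) with 400 uM 4-methylumbelliferyl-alpha-D-glucopyranoside in citrate buffer pH 5.0, 20 min at room temperature, stopped at pH 10; fluorescence 365/440 nm, compounds 0.7 nM–77 uM, AC50 from Hill fits.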

The nature of assay [5]: qHTS Assay for Identification of Small Molecule Agonists for Thrombopoietin (TPO) Signaling Pathway (AID 917). Note: % is set by controls: 0 for no effect and ±100 for the full control effect. The method, boiled down: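 We measured Glycoprotein IIb promoter–luciferase output in IL-3-starved Ba/F3 murine cells expressing the human TPO receptor after 24 hrs at 37 C with compounds and 26 pM TPO.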
The target of assay [6] is Rap guanine nucleotide exchange factor 3 (Homo sapiens) (UniProt O95398). Briefly: Confirmatory qHTS for antagonist of cAMP-regulated guanine nucleotide exchange factor 3 (EPAC1) (AID 1645880).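 Note: plate controls were DMSO only for no effect and full effect of the ATA control for full effect; nearly all actives have a fitted effect of over 55% in size.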 The procedure, abridged: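 Nucleotide exchange uses 100 nM EPAC1, 250 nM RAP1B-BODIPY-GDP and 50 uM GDP, with compounds in a concentration-titration series. After 5 min at room temperature, fluorescence (480 nm ex/540 nm em) is read every 5 min for 30 min. Data are normalized to control ATA and DMSO.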
Chain of Rap guanine nucleotide exchange factor 3 (Homo sapiens) (O95398 whole entry, looked up): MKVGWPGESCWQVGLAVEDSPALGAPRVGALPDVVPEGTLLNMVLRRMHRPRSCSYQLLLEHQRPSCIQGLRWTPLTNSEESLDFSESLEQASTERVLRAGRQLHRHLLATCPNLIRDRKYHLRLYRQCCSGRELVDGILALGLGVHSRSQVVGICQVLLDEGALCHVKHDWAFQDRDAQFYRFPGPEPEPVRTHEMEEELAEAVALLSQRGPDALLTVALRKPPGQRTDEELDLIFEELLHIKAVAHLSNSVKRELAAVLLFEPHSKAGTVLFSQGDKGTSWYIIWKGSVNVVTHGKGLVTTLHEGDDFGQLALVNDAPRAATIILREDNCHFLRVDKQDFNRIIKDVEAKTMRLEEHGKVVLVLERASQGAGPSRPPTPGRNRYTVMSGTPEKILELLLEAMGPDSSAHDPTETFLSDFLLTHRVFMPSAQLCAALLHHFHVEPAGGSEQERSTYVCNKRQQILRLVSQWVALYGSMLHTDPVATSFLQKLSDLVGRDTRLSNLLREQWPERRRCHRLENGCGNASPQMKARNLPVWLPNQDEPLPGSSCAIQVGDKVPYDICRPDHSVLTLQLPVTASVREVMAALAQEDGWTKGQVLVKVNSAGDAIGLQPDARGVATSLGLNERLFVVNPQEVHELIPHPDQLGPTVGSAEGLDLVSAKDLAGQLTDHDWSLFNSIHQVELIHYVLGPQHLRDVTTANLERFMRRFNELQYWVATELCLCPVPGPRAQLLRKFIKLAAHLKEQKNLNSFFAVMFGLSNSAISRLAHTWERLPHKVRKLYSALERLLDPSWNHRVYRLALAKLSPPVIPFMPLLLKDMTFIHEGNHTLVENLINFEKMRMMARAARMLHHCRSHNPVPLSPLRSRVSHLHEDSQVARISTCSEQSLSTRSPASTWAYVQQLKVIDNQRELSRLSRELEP

For assay [7] the target is unchanged. The assay is described as follows: Confirmatory qHTS for agonist of cAMP-regulated guanine nucleotide exchange factor 3 (EPAC1) (AID 1645881).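 Note: EPAC1 catalysed release of BODIPY-GDP from Rap1B seen as fluorescence loss; 100% = effect of cAMP agonist control; nearly all actives have a fitted effect of over 75% in size.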
In assay [8] the target is Rap guanine nucleotide exchange factor 4 (Homo sapiens) (UniProt Q8WZA2). Briefly: Confirmatory qHTS for agonist of cAMP-regulated guanine nucleotide exchange factor 4 (EPAC2) (AID 1645884).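 Note: nucleotide exchange releases bodipy-GDP from Rap1 and this lowers its fluorescence; % is set by controls: 0 for no effect and ±100 for the full control effect; nearly all actives have a fitted effect of over 65% in size.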
Chain of Rap guanine nucleotide exchange factor 4 (Homo sapiens) (Q8WZA2 whole entry, looked up): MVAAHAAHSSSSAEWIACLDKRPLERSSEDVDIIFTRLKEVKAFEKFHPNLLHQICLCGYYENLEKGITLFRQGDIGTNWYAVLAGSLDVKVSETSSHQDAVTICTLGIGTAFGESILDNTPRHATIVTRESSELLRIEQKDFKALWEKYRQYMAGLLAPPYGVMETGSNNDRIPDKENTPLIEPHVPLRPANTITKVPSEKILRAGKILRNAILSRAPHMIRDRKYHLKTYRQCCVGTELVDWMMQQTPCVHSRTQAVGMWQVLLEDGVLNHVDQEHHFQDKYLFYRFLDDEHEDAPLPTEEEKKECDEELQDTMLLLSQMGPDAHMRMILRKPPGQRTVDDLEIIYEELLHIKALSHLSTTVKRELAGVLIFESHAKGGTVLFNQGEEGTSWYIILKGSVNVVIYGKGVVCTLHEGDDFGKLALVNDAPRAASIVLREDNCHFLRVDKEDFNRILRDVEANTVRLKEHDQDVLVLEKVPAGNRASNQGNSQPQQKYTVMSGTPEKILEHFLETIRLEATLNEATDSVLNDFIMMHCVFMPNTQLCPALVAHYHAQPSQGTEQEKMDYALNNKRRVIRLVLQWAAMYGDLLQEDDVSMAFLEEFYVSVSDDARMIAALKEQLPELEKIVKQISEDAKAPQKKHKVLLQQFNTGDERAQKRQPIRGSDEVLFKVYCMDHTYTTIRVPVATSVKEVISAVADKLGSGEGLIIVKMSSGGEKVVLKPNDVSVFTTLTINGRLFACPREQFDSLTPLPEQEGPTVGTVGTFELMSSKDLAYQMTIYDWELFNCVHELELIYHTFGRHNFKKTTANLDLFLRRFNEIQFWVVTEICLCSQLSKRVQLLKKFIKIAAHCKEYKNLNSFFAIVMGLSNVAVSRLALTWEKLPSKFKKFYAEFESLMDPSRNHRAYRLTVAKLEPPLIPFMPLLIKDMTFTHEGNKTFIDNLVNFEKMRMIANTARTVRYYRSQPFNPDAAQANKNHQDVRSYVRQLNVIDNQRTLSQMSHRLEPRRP
Assay [9] can be described thus: Confirmation and Secondary Assay for Modulators of Hemoglobin Beta Chain Splicing at IVS2 654 locus (AID 910).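 Note: HeLa cells stably carrying EGFP split by mutant beta-globin IVS2-654 intron; per-well total GFP intensity by laser scanning cytometry after 2-day treatment; % of control where 0% means no effect.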 The procedure, abridged:
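Readout: per-well total peak green fluorescence (488 nm ex, 500–520 nm em) from objects 5–250 µm, reflecting correct splicing of an EGFP-654 reporter. Compounds were applied for 2 days at 37 °C to overnight-plated HeLa EGFP-654 cells; controls were DMSO and 500 nM IVS2-654 PNA.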

The nature of assay [10]: Confirmation and Secondary Assay for Modulators of Hemoglobin Beta Chain Splicing at IVS2 705 locus (AID 930).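 Note: HeLa cells stably expressing the EGFP-705 splicing reporter; GFP fluorescence per well restored by corrected splicing of the IVS2-705 intron in EGFP; series mostly up to about 46 µM; % of control where 0% means no effect.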 The procedure, abridged: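 Fluorescence gain (488 nm laser, 500-520 nm PMT) reflects restored correct splicing of a mutant IVS2-705 intron inside EGFP in stably transfected HeLa cells after 2-day compound treatment.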
Assay [11] concerns the target Rap guanine nucleotide exchange factor 4 (Homo sapiens) (UniProt Q8WZA2). Briefly: Confirmatory qHTS for antagonist of cAMP-regulated guanine nucleotide exchange factor 4 (EPAC2) (AID 1645885). Note: potency is the fitted concentration of half-maximal effect; nearly all actives have a fitted effect of over 25% in size.
Assay [12] has as its target Glutathione peroxidase 1 (Homo sapiens) (UniProt P07203). The assay is described as follows: Primary qHTS Assay for Inhibitors of Recombinant Selenoprotein Glutathione Peroxidase 1 (GPX1) (AID 1845191). Note: nearly all actives have a fitted effect of over 65% in size. The procedure, abridged:
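10 nM GPX1 + cpd, 30 min RT; start w/ 1 mM GSH, 0.5 mM cumene hydroperoxide, 0.5 mM NADPH, 100 nM GR, 0.01% BSA; buffer 50 mM Tris-HCl pH 7.5, 2 mM EDTA, 150 mM NaCl; Fl 340/450, 0 & 15 min.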

Assay [13] deals with Muscarinic acetylcholine receptor M1 (Rattus norvegicus) (UniProt P08482). Briefly: qHTS Assay for Antagonists of Acetylcholine Muscarinic M1 Receptor: Measurement of IP-One Response (AID 944). Note: nearly all actives have a fitted effect of over 75% in size. The method, boiled down:
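CHO cells expressing rat M1 receptor, recovered overnight, were pre-incubated 10 min with compound, then stimulated 30 min with carbachol at EC80 (200 nM) in LiCl-containing buffer, pH 7.4. IP1 accumulation was read by HTRF (620/665 nm).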

A short description of assay [14]: Counterscreen for APE1 Inhibitors: Fluorescent Dye Displacement Validation Assay (AID 1707).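 Note: plate controls were ThO with dsDNA and no compound for no effect and ThO without dsDNA for full effect.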 The procedure, abridged: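 Thiazole Orange displacement from dsDNA: 250 nM ThO with 50 nM TAMRA-labelled abasic-site (tetrahydrofuran) duplex in 50 mM Tris-HCl pH7.5, 50mM NaCl, 2 mM MgCl2, 0.01% Tween-20. Loss of endpoint fluorescence (ex 480 nm, em 540 nm) flags DNA binders.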

The target of assay [15] is ATP-dependent DNA helicase Q1 (Homo sapiens) (UniProt P46063). Briefly: qHTS Validation Assay for Inhibitors of RecQ-Like Dna Helicase 1 (RECQ1) (AID 2353).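 Note: plate controls were DMSO vehicle for no effect and enzyme-free control for full effect.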 The procedure, abridged:
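50 nM RECQ1T1 preincubated 15 min with compound in Tris pH 8.0 buffer with MgCl2, DTT, Tween-20 and 2.5 ug/ml poly(dI-dC); started with 200 nM TAMRA/BHQ-2 forked duplex and 2 mM ATP. Unwinding read as fluorescence (525/598 nm), two reads 2 h apart.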

Assay [16] concerns the target Transient receptor potential cation channel subfamily V member 1 (Homo sapiens) (UniProt Q8NER1). Briefly: HTS Assay for Compounds that Act as Enhancers of the Vanilloid Receptor 1 (AID 488979). Note: 0% is about no effect. The procedure, abridged: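 Calcium influx kinetics via Fluo-8 (480/520 nm) in TRPV1-expressing cells, 2000/well cultured overnight at 35.5C. Compound-alone read 3 min (agonist phase), followed by EC20 capsaicin challenge for 2 min (enhancer phase).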

The target of assay [17] is Thyrotropin receptor (Homo sapiens) (UniProt P16473). Briefly: qHTS Assay for Antagonists of the Thyroid Stimulating Hormone Receptor (AID 488980). Note: series mostly up to about 58 µM; 0% is about no effect. The method, boiled down: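 Cells expressing human TSHR (HEK293) are dispensed in HBSS/HEPES containing 70 uM RO 20-1724, compound is added, then TSH at EC80 (4 nM final). Antibody in lysis buffer follows, 30 minutes at room temperature before HTRF detection.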
Chain of Thyrotropin receptor (Homo sapiens) (P16473 whole entry, looked up): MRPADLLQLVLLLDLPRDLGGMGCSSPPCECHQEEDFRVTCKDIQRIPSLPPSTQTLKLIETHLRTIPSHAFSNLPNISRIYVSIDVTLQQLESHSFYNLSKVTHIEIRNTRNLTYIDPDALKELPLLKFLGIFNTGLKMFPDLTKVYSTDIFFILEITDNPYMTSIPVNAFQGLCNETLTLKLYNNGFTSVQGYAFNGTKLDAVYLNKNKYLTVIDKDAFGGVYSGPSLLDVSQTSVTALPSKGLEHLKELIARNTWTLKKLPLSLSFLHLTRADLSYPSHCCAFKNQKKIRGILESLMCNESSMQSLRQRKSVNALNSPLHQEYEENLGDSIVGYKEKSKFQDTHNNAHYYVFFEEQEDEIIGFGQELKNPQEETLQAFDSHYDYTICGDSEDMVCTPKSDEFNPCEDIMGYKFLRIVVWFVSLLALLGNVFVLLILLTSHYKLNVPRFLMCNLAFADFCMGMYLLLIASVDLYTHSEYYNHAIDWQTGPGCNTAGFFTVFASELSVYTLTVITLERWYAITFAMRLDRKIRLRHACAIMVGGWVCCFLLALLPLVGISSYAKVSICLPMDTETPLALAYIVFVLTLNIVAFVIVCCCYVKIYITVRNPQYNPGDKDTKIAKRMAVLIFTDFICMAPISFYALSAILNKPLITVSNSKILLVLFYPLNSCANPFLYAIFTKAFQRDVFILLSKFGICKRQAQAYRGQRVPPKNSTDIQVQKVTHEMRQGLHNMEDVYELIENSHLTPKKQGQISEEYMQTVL

In assay [18] the target is Thyrotropin-releasing hormone receptor (Homo sapiens) (UniProt P34981). The assay is described as follows: qHTS for Small Molecule Agonists and Allosteric Enhancers of Human TRH Receptor: Validation Screen for Agonists (AID 493127;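 active = calcium activation more than 3 SD above the typical response in the agonist read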;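 note: intracellular calcium rise by fluo-8 fluorescence before TRH EC20 addition; 0% is about no effect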). Conditions: TRH receptor agonist cell assay; at 2 µM; hits give high values. The procedure, abridged:
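TRHR-expressing cells were plated overnight in serum-containing medium, then loaded with fluo-8 calcium dye at room temperature for 30 min–1.5 h. After a 10 s baseline, compound was pin-transferred and calcium fluorescence (ex 480/em 530) read kinetically for agonist response.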

In assay [19] the target is Galactokinase (Homo sapiens) (UniProt P51570). The assay is described as follows: qHTS Validation Assay for Inhibitors of Human Galactokinase (GALK) (AID 493189). Note: 0% is about no effect. The method, boiled down:
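Compounds were pin-transferred into ATP buffer, then GALK-galactose mix was added (final 5 nM enzyme, 100 uM galactose, 35 uM ATP). After 1 h at room temperature, remaining ATP was measured luminescently.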

A short description of assay [20]: Validation screen for small molecules that induce DNA re-replication in SW480 colon adenocarcinoma cells (AID 504364). Note: 0% is about no effect. The method, boiled down: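 SW480 cells seeded at 250 per well were exposed to compound or DMSO for 48 hr at 37 C, 5% CO2, then stained with Hoechst for 40 min. DNA content per nucleus was imaged (405 nm ex, 500-530 nm em).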

Values without a mark were called inactive. Inconclusive results are not listed. Activity calls are given as the source filed them. Unless noted, calls come from the whole dose curve; as a rule, active = well fitted curve in the direction sought with a large enough effect; inconclusive = small, poorly fitted or top-dose-only effect, or another doubt; inactive = no such curve, though single readings can be large; an effect the other way counts as inactive or inconclusive.

Chain of Glutathione peroxidase 1 (Homo sapiens) (P07203 whole entry, looked up): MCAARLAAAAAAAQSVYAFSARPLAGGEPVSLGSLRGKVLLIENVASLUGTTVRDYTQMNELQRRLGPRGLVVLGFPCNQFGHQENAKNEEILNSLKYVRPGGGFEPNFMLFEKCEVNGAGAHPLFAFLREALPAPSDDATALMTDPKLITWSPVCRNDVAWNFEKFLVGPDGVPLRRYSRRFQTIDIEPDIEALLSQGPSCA
Chain of Muscarinic acetylcholine receptor M1 (Rattus norvegicus) (P08482 whole entry, looked up): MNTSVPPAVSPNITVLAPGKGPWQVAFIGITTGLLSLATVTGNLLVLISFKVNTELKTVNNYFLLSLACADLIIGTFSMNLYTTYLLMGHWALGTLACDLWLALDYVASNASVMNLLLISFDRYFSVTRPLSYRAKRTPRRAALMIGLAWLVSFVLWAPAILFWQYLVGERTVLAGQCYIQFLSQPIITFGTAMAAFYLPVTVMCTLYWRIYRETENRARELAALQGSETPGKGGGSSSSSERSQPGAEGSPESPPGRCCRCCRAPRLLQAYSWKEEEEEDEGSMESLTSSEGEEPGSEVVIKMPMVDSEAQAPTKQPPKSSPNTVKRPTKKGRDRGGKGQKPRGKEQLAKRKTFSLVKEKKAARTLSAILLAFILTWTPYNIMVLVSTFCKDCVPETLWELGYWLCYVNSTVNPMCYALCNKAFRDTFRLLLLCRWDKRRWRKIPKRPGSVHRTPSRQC
Chain of Alpha-galactosidase A (Homo sapiens) (P06280 whole entry, looked up): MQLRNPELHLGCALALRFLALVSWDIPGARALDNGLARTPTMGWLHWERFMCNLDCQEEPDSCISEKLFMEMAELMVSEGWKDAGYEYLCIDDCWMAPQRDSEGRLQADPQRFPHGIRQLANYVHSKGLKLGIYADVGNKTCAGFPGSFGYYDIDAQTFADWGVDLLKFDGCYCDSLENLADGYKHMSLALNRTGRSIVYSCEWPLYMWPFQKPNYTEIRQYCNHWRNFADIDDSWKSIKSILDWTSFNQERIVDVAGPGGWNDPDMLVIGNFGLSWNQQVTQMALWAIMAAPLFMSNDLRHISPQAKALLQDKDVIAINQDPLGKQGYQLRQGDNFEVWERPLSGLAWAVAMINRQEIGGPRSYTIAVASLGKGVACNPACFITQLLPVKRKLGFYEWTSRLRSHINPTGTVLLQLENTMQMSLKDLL
Chain of Pyruvate kinase PKM (Homo sapiens) (P14618 whole entry, looked up): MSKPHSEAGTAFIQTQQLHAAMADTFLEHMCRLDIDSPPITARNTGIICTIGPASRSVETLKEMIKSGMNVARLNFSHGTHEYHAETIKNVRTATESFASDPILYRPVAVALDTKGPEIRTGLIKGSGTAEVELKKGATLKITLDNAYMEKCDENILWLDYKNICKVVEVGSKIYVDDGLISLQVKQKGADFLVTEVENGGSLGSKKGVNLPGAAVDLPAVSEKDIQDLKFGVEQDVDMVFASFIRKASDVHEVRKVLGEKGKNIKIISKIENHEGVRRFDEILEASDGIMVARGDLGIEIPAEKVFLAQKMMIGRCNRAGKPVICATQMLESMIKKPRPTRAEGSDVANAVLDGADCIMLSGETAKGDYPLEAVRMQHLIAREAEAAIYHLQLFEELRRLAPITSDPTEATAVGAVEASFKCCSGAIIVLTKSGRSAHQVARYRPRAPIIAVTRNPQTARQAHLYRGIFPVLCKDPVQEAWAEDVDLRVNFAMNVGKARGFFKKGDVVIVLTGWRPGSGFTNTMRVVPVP
Chain of Galactokinase (Homo sapiens) (P51570 whole entry, looked up): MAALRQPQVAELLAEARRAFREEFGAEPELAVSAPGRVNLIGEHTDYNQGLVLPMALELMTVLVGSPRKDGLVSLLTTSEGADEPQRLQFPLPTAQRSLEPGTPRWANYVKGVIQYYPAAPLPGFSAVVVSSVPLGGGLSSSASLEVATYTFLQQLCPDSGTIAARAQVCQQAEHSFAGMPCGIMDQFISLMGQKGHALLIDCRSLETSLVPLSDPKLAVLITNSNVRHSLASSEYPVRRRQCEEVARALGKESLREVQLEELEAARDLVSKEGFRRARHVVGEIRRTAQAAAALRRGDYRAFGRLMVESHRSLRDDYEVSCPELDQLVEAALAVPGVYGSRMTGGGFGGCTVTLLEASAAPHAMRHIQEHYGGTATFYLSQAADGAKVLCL

For the compound `N#CC(=C(/N)Sc1ccccc1N)/C(C#N)=C(/N)Sc1ccccc1N`, in [1], the Potency result was “inactive”. The result in assay [2], in [3] and in assay [4] was inactive.
For `CC[C@H](C)N(C)C(=O)c1cc2ccccc2c(-c2ccccc2Cl)n1`, the Potency entry in [5] and in [6] was “inactive” throughout. Also, the result in [2], in assay [3], in assay [7] and in assay [8] was inactive.
As for `CC[C@H](C)C(=O)O[C@H]1CCC=C2C=C[C@H](C)[C@H](CC[C@@H]3C[C@H](O)CC(=O)O3)[C@H]21`, the Potency entry in [5] and in assay [6] was “inactive” throughout. Also, the call in [3], in assay [4], in assay [7] and in assay [8] was inactive.
For the compound `CCOC(=O)C1=C(C)NC(C)=C(C(=O)OC)[C@H]1c1cccc([N+](=O)[O-])c1`, the compound was classed as inactive in assay [9], in [10], in assay [2] and in assay [7]. For the same compound, the Potency result in assay [6] is “inactive”.
With `Cc1sc(N)c(C(=O)c2cccc(C(F)(F)F)c2)c1C`, the Potency result in assay [6] was “inactive”. Besides, the compound was classed as inactive in assay [7] and in assay [8].
Consider `CCOC(=O)C(CCc1ccccc1)NC1CCc2ccccc2N(CC(=O)O)C1=O` (centres undefined), for which the result in assay [9] and in assay [10] was inactive.
Turning to `COC(=O)C1=C(C)NC(C)=C([N+](=O)[O-])[C@@H]1c1ccccc1C(F)(F)F`, the result in [7] and in assay [8] was inactive. For the same compound, the Potency in assay [11] is 35 µM (active).
Consider `Cc1ccc(-c2nn(C(C)(C)C)c3ncnc(N)c23)cc1`, for which the Potency result in [12] was “inactive”.
Take `Fc1ccc(-c2nc3n(c2-c2ccncc2)CCS3)cc1`: the Potency result in assay [12] is “inactive”.
For `CC(C)=CCC/C(C)=C/CC/C(C)=C/CO`, the compound was classed as inactive in [9], in assay [10], in assay [7] and in [8]. The Potency in assay [11] is 31.2 µM (active).
As for `COc1ccc2c(c1)c(CC(=O)N1CCOCC1)c(C)n2C(=O)c1ccc(Cl)cc1`, the Potency entry in [5], in [13], in assay [14] and in assay [15] was “inactive” each time. Besides, the result in assay [4], in assay [16], in assay [17], in [19] and in assay [20] was inactive. Besides, the activation in assay [18] was 1.25%.
Regarding `C[C@H]1C=C2C=C[C@H](C)[C@H](CC[C@@H]3C[C@@H](O)CC(=O)O3)[C@H]2[C@@H](OC(=O)[C@@H](C)CCO)C1`, the outcome in [7] and in assay [8] was inactive.
Take `C[N+](C)(C)CCC(=O)c1cccc2ccccc12`: the Potency result in assay [1], in [13], in assay [14] and in [15] was “inactive” in each case. The call in [2], in assay [3], in assay [4], in [16], in [17] and in [19] was inactive. Moreover, in assay [20], the outcome was inactive. The activation in [18] is 3.69%.
As for `C[C@@H](CCc1ccc(O)cc1)NCCc1ccc(O)c(O)c1`, the compound was called inactive in assay [3].
Turning to `Cc1ccc(NC2=CC(=O)c3sc(C)nc3C2=O)cc1`, in [12], the Potency result was “inactive”.
For `c1ccc(-c2n[nH]c3c2oc2ccccc23)cc1`, the Potency result in assay [12] is “inactive”.
As to `CN[C@@H]1[C@H](O)[C@H](O[C@@H]2[C@H](O)[C@@H](O[C@H]3O[C@H]([C@@H](C)NC)CC[C@H]3N)[C@@H](N)C[C@H]2N)OC[C@]1(C)O`, the outcome in assay [12] was “inactive [at 9.52 µM]”.

The values are drawn from PubChem BioAssay (NCATS).
